Assay [1] in a line: small molecules captured by biotinylated probe aFSTL3 – biochemical, small-molecule microarray, fluorescence 635/667, stem cell growth factor project, primary screen (AID 1064).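 Further: measures binding of the biotinylated anti-FSTL3 antibody to printed compounds.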 As to conditions: higher = more signal.
Assay [2] in a line: binders from COS7 lysate, DM2A8 probe, primary screen, torsin A project, cell lysate, small-molecule microarray, fluorescence 635/667 (AID 1065). Particulars: higher = more signal, COS7 lysate expressing mutant human TOR1A.
A short description of assay [3]: small molecules captured by biotinylated probe aFGF2 – biochemical, small-molecule microarray, fluorescence 635/667, stem cell growth factor project, primary screen (AID 1067).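 Further: measures binding of biotinylated aFGF2 protein to printed compounds on slides; z-score merges feature fluorescence and signal-to-noise across triplicate slides.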 As to conditions: higher = more signal.
Assay [4] is described as follows: small molecules captured by biotinylated probe aFGF10 – biochemical, small-molecule microarray, fluorescence 635/667, stem cell growth factor project, primary screen (AID 1071).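 Further: score merges 667 nm spot intensity and signal to noise from triplicate slides.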 Particulars: higher = more signal.
Assay [5] deals with Neurogenic locus notch homolog protein 2 (Homo sapiens) (UniProt Q04721). The assay can be described thus: small molecules binding Notch2 protein – biochemical, small-molecule microarray, 635 nm fluorescence, stem cell growth factors, primary screen (AID 1073). Particulars: higher = more signal.
For assay [6], the target named is Pro-neuregulin-1, membrane-bound isoform (Homo sapiens) (UniProt Q02297). The experiment in a line: small molecules binding neuregulin-1 protein – biochemical, small-molecule microarray, fluorescence 635/667, psychiatric disease protein project, primary screen (AID 1075).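 Further: score combines 667 nm spot fluorescence with signal to noise.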 As to conditions: NRG1 binding, 635 nm fluorescence, higher = more signal.
Chain of Pro-neuregulin-1, membrane-bound isoform (Homo sapiens) (Q02297 whole entry, looked up, the tested form may be a part, canonical isoform): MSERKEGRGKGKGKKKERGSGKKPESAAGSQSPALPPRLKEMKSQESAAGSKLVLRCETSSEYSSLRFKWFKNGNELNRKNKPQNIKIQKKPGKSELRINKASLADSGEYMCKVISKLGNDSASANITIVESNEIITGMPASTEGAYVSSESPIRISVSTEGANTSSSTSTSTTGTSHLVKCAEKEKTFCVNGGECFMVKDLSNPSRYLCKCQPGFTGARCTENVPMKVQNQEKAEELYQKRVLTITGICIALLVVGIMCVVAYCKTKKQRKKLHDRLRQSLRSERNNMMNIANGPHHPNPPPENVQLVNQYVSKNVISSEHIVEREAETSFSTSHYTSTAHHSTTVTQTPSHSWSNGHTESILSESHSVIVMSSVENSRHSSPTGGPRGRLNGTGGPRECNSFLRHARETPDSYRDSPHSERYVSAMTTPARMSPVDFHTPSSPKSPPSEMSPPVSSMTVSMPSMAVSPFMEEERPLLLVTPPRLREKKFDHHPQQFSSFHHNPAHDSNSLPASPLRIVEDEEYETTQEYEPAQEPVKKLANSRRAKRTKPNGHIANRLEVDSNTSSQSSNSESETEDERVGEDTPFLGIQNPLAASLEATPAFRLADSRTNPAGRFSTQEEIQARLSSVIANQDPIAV
Assay [7] deals with Neuregulin-1 EGF-like domain. The experiment in a line: small molecules binding NRG1 EGF domain – biochemical, small-molecule microarray, 635 nm fluorescence, primary screen (AID 1081).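 Further: binding of the protein to compounds printed on small-molecule microarray slides.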 Particulars: higher = more signal.
The nature of assay [8]: FRG1 expression reporter modulators in myotubes – cell-based, C2C12 myotubes, firefly/Renilla luciferase, luminescence, FRG1 inhibition for FSHD, primary screen (AID 1084). As to conditions: FRG1 promoter luciferase, higher = more signal, called active from +8 up or from −8 down.
Assay [9] can be described thus: small molecules captured by biotinylated probe aFST – biochemical, small-molecule microarray, fluorescence 635/667, stem cell growth factor project, primary screen (AID 1086).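 Further: score merges 667 nm fluorescence with signal-to-noise of each printed compound spot.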 As to conditions: higher = more signal.
Assay [10] in a line: binders of probe aHhip on microarray, primary screen, stem cell growth factor project, biochemical, small-molecule microarray, fluorescence 635/667 (AID 1087).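 Further: score merges spot fluorescence at 667nm with spot signal to noise ratio.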 Particulars: higher = more signal.
Assay [11] relates to PRMT1 (protein arginine N-methyltransferase 1). The assay can be described thus: small molecules binding arginine methyltransferase PRMT1 – biochemical, small-molecule microarray, 635 nm fluorescence, primary screen (AID 1088).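 Further: binding of Prmt1 protein to compounds spotted on small-molecule microarray slides.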 As to conditions: higher = more signal.
The nature of assay [12]: growth effects on S. cerevisiae YJM789 – YJM789 clinical isolate, OD600, 24 h, basal, primary screen (AID 1089).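 Further: growth of clinical yeast isolate S. cerevisiae YJM 789 seeded 1000 cells per well; test concentration not given here.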 Particulars: higher = more signal, called active from +8 up or from −8 down.
The nature of assay [13]: S. pombe growth modifiers, basal conditions – strain 972, OD600, 24 h, no modulator, primary screen (AID 1090).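 Further: basal condition with compound alone and no growth modifier present; test concentration not given here.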 As to conditions: S. pombe 972 growth, higher = more signal, called active from +8 up or from −8 down.
Assay [14] can be described thus: budding yeast growth modifiers under rapamycin – strain BY4716, OD600, 96 h, primary screen (AID 1091). Further: test concentration not given here. Particulars: S. cerevisiae BY4716 + rapamycin, higher = more signal, called active from +8 up or from −8 down.
For assay [15], the target named is Torsin-1A-interacting protein 2 (Homo sapiens) (UniProt Q8NFQ8). The experiment in a line: small molecules binding lysate-expressed LULL1 – cell lysate, human LULL1 lysate, 635/667 nm fluorescence, primary screen (AID 1092).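 Further: probe is lysate of COS7 cells overexpressing human LULL1; score merges per-feature 667 nm fluorescence with signal-to-noise.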 As to conditions: small-molecule microarray, hLULL1 lysate binding, 635 nm fluorescence; higher = more signal.
Chain of Torsin-1A-interacting protein 2 (Homo sapiens) (Q8NFQ8 whole entry, looked up): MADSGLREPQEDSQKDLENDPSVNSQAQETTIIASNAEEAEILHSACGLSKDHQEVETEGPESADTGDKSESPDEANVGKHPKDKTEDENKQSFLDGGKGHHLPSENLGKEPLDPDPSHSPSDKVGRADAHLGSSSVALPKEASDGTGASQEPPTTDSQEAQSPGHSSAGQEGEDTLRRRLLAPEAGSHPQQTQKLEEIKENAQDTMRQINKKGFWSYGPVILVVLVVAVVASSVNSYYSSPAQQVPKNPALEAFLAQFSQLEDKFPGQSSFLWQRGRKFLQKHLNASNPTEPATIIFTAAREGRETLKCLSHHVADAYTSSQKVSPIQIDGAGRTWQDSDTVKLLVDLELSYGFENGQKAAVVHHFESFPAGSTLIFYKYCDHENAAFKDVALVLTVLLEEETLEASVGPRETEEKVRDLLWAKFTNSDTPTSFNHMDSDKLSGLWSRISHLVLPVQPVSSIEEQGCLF
Assay [16] in a line: optical density change of DRC41 E. coli – strain DRC41, OD650, 24 h, E. coli filamentation project, primary screen (AID 1093).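 Further: MC1000 strain lacking acrAB efflux and sulA so SOS filamentation is blocked; test concentration not given here.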 As to conditions: E. coli DRC41 growth, higher = more signal, called active from +8 up or from −8 down.
Assay [17] is described as follows: probe aLefty2 binding to arrayed compounds – biochemical, biotinylated probe, 635/667 nm fluorescence, primary screen (AID 1094).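 Further: score merges spot fluorescence near 667 nm with spot signal-to-noise ratio.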 Particulars: small-molecule microarray, higher = more signal.
The test system of assay [18] is Noggin (protein binding on small-molecule microarray). The experiment in a line: small molecules binding Noggin protein – biochemical, 635/667 nm fluorescence, primary screen (AID 1095).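 Further: score merges 667 nm feature fluorescence with signal to noise over triplicate slides.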 As to conditions: 635 nm fluorescence, higher = more signal.
Assay [19] deals with Neurogenic locus notch homolog protein 3 (Homo sapiens) (UniProt Q9UM47). The experiment in a line: small molecules binding NOTCH3 protein – biochemical, 635/667 nm fluorescence, primary screen (AID 1096). Particulars: small-molecule microarray, 635 nm fluorescence, higher = more signal.
Chain of Neurogenic locus notch homolog protein 3 (Homo sapiens) (Q9UM47 whole entry, looked up): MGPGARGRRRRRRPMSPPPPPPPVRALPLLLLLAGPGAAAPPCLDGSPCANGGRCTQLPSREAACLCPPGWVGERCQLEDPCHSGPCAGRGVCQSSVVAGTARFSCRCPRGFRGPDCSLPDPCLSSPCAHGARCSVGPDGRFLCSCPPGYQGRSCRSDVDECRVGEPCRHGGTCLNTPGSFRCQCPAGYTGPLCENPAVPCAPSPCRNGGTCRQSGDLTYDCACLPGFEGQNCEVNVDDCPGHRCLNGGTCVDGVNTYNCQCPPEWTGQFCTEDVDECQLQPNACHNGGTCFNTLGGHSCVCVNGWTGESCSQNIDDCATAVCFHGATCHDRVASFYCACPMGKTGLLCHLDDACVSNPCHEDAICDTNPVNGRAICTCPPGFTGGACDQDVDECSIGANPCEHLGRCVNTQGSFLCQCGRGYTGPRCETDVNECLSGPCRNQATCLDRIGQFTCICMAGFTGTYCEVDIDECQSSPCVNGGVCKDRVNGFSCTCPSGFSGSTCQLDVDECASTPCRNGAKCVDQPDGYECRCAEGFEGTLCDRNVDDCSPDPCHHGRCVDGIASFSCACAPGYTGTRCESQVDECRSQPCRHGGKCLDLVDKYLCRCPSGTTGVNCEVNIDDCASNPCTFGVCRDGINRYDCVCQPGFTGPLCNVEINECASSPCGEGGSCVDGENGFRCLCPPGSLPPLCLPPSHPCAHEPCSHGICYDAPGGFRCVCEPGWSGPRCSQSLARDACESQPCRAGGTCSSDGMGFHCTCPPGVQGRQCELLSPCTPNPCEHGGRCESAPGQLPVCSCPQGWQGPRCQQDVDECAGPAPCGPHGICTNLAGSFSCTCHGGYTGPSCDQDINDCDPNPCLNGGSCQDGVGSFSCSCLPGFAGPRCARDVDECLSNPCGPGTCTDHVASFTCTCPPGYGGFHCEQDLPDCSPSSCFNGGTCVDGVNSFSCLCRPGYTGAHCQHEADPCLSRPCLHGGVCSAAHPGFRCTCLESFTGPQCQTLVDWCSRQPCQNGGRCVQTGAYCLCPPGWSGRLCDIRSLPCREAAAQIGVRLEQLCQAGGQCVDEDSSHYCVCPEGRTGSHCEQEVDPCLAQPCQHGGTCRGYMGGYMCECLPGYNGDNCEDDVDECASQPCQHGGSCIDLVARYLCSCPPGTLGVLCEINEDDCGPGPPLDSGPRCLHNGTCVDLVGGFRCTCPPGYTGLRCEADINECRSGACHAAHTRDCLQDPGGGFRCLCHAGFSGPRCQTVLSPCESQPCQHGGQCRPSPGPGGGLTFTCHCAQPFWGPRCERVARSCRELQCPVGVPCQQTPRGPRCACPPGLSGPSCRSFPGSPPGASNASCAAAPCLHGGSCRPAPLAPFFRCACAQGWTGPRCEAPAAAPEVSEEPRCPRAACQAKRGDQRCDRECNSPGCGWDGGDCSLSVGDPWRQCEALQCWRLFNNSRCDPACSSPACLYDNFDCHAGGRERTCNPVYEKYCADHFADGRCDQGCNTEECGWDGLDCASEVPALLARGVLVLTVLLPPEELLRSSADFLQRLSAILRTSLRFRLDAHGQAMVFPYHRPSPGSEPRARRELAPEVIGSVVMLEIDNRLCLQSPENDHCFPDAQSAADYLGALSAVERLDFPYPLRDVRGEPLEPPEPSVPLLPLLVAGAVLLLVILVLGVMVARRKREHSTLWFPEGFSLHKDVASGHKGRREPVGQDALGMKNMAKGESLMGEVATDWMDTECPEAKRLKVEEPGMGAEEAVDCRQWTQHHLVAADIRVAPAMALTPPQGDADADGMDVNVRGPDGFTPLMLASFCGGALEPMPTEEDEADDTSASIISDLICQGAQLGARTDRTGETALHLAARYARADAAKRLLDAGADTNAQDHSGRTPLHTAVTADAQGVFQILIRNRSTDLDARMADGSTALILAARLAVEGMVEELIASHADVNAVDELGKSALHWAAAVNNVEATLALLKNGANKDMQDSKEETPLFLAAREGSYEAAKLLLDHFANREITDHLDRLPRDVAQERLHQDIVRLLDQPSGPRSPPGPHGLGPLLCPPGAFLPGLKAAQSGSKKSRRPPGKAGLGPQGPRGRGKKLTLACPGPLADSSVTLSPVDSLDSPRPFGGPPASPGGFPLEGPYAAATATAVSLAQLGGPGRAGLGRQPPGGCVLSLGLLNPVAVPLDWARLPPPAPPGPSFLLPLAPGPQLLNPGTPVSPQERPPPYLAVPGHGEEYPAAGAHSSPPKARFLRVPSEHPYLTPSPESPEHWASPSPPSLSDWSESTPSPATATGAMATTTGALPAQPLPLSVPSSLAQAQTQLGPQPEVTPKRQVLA
A short description of assay [20]: probe aEGFR binding to arrayed compounds – biochemical, biotinylated probe, 635/667 nm fluorescence, primary screen (AID 1097).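 Further: probe is a biotinylated anti-EGFR antibody binding compounds printed on slides; score combines fluorescence near 667 nm and signal to noise of each spot.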 Particulars: small-molecule microarray, higher = more signal.

Activity calls are given as the source filed them.

Consider `O=C1C2C=CC(C(O)c3cc(C(F)(F)F)cc(C(F)(F)F)c3)N(Nc3ccccc3F)C2C(=O)N1c1ccccc1` (stereo not given), for which the composite z-score was 0.835 in [1]; 0.554 in assay [2]; -0.0049 in [3]; 0.233 in assay [4]; 0.909 in [5]; 1.85 in assay [6]. For the same molecule, the composite z-score was 1.16 in assay [7]; 0.967 in assay [9]; -0.202 in [10]; 1.11 in assay [11]; 3.19 in assay [15]; 0.0655 in [17]. For the same molecule, the figures for the composite z-score in assay [18], in [19] and in assay [20] were -0.989, 1.07 and 0.0061, respectively. Moreover, the z-score in assay [8] is 0.285 (inactive); in assay [12] it was 0.503 (inactive); in [13], 0.854 (inactive); in assay [14], 6.9 (inactive); in [16], -1.99 (inactive).
As for `Cc1ccc(S[C@]2(C(=O)NC(C)C)CC(=O)N(C(C)C)[C@@H]2c2ccc(CO)cc2I)cc1`, the composite z-score is -0.244 in assay [1]; -0.242 in assay [2]; -0.0272 in [3]; 0.145 in assay [4]; 0.0213 in assay [5]; 0.637 in assay [6]. The composite z-score in assay [7] was 1.05; in assay [9], -0.198; in assay [10], 0.0749; in assay [11] it was 0.841; in [15], 1.53; in assay [17], -0.0654. For the same molecule, the composite z-score in assay [18] was -0.337; in [19], -0.196; in assay [20], -0.144. Moreover, the z-score in assay [8] was -0.13 (inactive); in assay [12], -0.466 (inactive); in [13], -0.222 (inactive); in [14], -0.294 (inactive); in assay [16], 0.529 (inactive).
On to `C=CCNC(=O)[C@H]1[C@@H]2C(=O)O[C@@H](c3ccccc3)[C@@H](c3ccccc3)N2[C@@H](c2ccc(OCCO)cc2)[C@]12C(=O)N(C(=O)OCCOC)c1ccc(C#Cc3ccc(OC)cc3)cc12`, for which the composite z-score is 0.0886 in [1]; 0.91 in [2]; -0.0252 in [3]; 0.713 in [4]; 0.897 in assay [5]; 0.671 in assay [6]. Further, the composite z-score is 1.12 in assay [7]; 0.111 in [9]; -0.335 in assay [10]; 1.41 in assay [11]; 2.47 in [15]; -0.0154 in assay [17]. Further, the composite z-score in assay [18] is 1.04; in [19], 1.09; in assay [20], -0.0164. Moreover, the z-score in assay [8] was 0.0138 (inactive); in assay [12], 1.2 (inactive); in [13] it was 0.927 (inactive); in assay [14], 6.91 (inactive); in [16], 2.63 (inactive).
Take `CCOC(=O)C1=C[C@@H](C(C)(C)C)N(S(=O)(=O)c2ccc(C)cc2)[C@H]1c1ccccc1`: the composite z-score in assay [1] was 0.401; in [2], 0.685; in assay [3], 0.0524; in assay [4] it was 0.69; in assay [5], 1.63; in [6], 0.4. Also, the composite z-score was 0.954 in assay [7]; 1.04 in [9]; 0.206 in assay [10]; 1.22 in assay [11]; 0.928 in [15]; 0.0194 in assay [17]. Besides, the composite z-score was found to be 0.576 in assay [18], 1.07 in assay [19] and 0.124 in [20]. Also, the z-score in [8] is -1.66 (inactive); in assay [12], 0.826 (inactive); in assay [13] it was 1.27 (inactive); in [14] it was 1.41 (inactive); in assay [16], -0.0247 (inactive).
Turning to `O=C(CS)NCCCCCCNC(=O)[C@@H]1C[C@@H]2C(=O)NCC(=O)N2[C@@H]1c1ccc(O)cc1`, the composite z-score in [1] was 0.169; in [2] it was -0.0906; in [3] it was -0.157; in [4], -0.505; in [5], -0.918; in [6] it was -0.75. Moreover, the composite z-score in [7] is 0.729; in assay [9], -0.183; in [10] it was -0.0324; in assay [11], 0.801; in [15], 2.92; in assay [17] it was -0.0692. Moreover, the composite z-score in [18] was -0.728; in assay [19] it was -0.028; in [20], -0.218. The z-score in [8] was -1.15 (inactive); in assay [12], -2.07 (inactive); in assay [13] it was 0.172 (inactive); in assay [14], -0.436 (inactive); in [16] it was 0.869 (inactive).

(Values after PubChem BioAssay.)
